KCNQ2 pot: potentiators of rat KCNQ2 potassium channel; CHO-K1 KCNQ2, FluxOR thallium flux fluorescence; active compounds read high; B-score at 10 µM; 0.54% of 310,000 active; AID 2239;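 active = fluorescence ratio B-score at least 3 SD of library B-scores, with initial fluorescence B-score within 3 of them, cut at about 5.3 in these data; same plate scores as AID 2156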;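 note: B-score of peak minus minimum over baseline fluorescence ratio after K+ and Tl+ stimulus; positive B-score means potentiation of KCNQ2 with more thallium influx and brighter signal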
KCNQ2 inh: blocks the rat KCNQ2 potassium channel. O88943. AID 2156. CHO-K1 KCNQ2, FluxOR thallium flux, 20 min; active compounds read low. 1.1% of 310,000 active. B-score at 10 µM;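 active = fluorescence ratio B-score at most minus 3 library SDs, with starting brightness B-score within 2 library SDs, cut at about -5.5 in these data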
KCNQ2 block conf: rat KCNQ2 channel inhibition, confirmatory screen. AID 493025. 57% of 1,000 active. KCNQ2-expressing cells, thallium flux; active compounds read low. shares compounds with KCNQ2 inh. activity change, negative = inhibition, % at 10 µM;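 note: 0% = vehicle wells and values are ratio percent relative to vehicle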
KCNQ1 spec: human KCNQ1 activity in KCNQ2 inhibitor specificity screen; shares compounds with KCNQ2 inh; AID 493026; KCNQ1-expressing cells, FluxOR thallium flux fluorescence; active compounds read low; activity change, negative = inhibition, % at 10 µM; 15% of 1,000 active;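 active = activity change at least 3 SD of negative controls below their mean in both duplicate wells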;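 note: CHO cells stably transfected with KCNQ1 and depolarized by potassium stimulus; peak minus minimum fluorescence over baseline after thallium addition; 0% = vehicle negative control and -100% = blank without thallium stimulus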
Target sequence (P51787 whole entry, looked up): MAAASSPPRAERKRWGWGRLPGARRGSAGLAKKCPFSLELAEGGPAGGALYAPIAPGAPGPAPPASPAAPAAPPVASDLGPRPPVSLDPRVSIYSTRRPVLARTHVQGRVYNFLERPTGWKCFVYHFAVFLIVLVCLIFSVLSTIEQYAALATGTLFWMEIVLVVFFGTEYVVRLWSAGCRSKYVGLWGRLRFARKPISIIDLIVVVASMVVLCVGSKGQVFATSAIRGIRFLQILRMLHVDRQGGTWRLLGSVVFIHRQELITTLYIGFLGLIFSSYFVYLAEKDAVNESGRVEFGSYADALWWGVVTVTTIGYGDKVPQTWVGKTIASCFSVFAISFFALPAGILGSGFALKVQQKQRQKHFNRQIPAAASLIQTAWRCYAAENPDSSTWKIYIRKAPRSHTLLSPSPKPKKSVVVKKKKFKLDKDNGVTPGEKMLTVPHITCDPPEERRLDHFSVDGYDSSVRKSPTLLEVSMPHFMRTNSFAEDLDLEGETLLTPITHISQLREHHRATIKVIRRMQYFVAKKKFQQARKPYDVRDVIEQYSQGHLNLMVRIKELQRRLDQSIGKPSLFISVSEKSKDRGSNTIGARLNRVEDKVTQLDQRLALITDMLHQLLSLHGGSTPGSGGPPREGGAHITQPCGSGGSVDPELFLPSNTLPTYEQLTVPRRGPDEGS
CHO Tl ctr: KCNQ2 inhibitor counter-screen hit in parental CHO cells | 14% of 1,000 active | thallium flux counter-screen; active compounds read low | shares compounds with KCNQ2 inh | AID 493029 | activity change, % at 10 µM;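 note: 0% = vehicle negative controls with stimulus buffer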
KCNQ2 patch conf: rat KCNQ2 inhibition confirmed by electrophysiology. shares compounds with KCNQ2 inh. KCNQ2-expressing cells, automated patch clamp current. calls only at 10 µM. 49% of 550 active. AID 588531
Numbers without * were called inactive; i = inactive; . = no result shown; + = active, no number. Rows were chosen to be rich in hits. Some 1.6% of all compounds tested hit in one or more screens of this group. Unless noted, the rule behind the calls is not given here.

SMILES | KCNQ2 pot | KCNQ2 inh | KCNQ2 block conf | KCNQ1 spec | CHO Tl ctr | others
Cc1ccc2c(c1)cc(CN(Cc1cccs1)C(=O)c1ccco1)c1nnnn12 | 1.76 | i | . | . | .
COc1cc2c(cc1OC)C(C)N(C(=O)c1cc3c(s1)-c1ccccc1OC3)CC2 (configuration not stated) | -8.44 | -8.44* | i | i | i
CC1(C)C(C=C(Cl)Cl)C1C(=O)N/N=C/c1ccccc1F (configuration not stated) | -9.88 | -9.88* | -28.0%* | i | i | KCNQ2 patch conf=+
COc1cccc(/C=C/C(=O)NCCc2ccc(OC)c(OC)c2)c1 | 2.44 | i | . | . | .
COc1ccc2oc(C(=O)NCCc3ccccc3)c(C)c2c1 | . | i | . | . | .
COc1ccc(CSCC(=O)NN=C2CCN(C)CC2)cc1 | 0.31 | i | . | . | .
CN(C)C(CNc1ncnc2sccc12)c1cccs1 (configuration not stated) | 0.7 | i | . | . | .
Cc1ccccc1Cc1n[nH]c(=S)n1N | 0.96 | i | . | . | .
O=C1COc2ccc(S(=O)(=O)Nc3ccc(F)cc3)cc2N1 | 0.79 | i | . | . | .
COc1ccc(-n2c(=O)c3c4c(sc3n(CC(=O)NC3CCCC3)c2=O)CCCC4)c(OC)c1 | -6.71 | -6.71* | i | i | i
O=C(CNc1ccc(C(F)(F)F)cc1[N+](=O)[O-])OCC(=O)c1ccccc1 | 0.94 | i | . | . | .
Cc1cccc(N(C(=O)Cc2cccs2)C(C(=O)NC2CCCC2)c2ccncc2)c1 (configuration not stated) | . | i | . | . | .
C=CCN1C(=O)C(CC(=O)Nc2ccc(OCC)cc2)N(Cc2ccccn2)C1=S (configuration not stated) | 1.62 | i | . | . | .
CCCc1nc(SCC(=O)Nc2ccccc2)c2c(=O)n(C)c(=O)n(C)c2n1 | 1.51 | i | . | . | .
CCn1cnc2cc(NS(=O)(=O)c3ccc(C)cc3)ccc21 | 2.31 | i | . | . | .
O=C(CSc1ccc(F)cc1)Nc1ccc(N2CCOCC2)cc1 | 0.06 | i | . | . | .
Cc1ccc(C(C)C)c(OCCNC(=S)Nc2cccc3ccccc23)c1 | -6.66 | -6.66* | i | i | i
CCOC(=O)c1sc(=NC(=O)c2ccc(F)cc2)n(C)c1C | 0.34 | i | . | . | .
CC1CCCCN1C(=O)Nc1ccccc1Cl (configuration not stated) | . | i | . | . | .
COc1ccc(C(c2c(O)ccc3ccccc23)N2CCOCC2)c(OC)c1 (configuration not stated) | -10.3 | -10.3* | -32.0%* | i | i | KCNQ2 patch conf=i
COc1ccc(/C=C(/NC(=O)c2ccccc2)C(=O)NCc2ccco2)cc1 | 1.73 | i | . | . | .
CN1CCN(C(=O)/C=C/c2ccc([N+](=O)[O-])cc2)CC1 | 0.09 | i | . | . | .
Cc1ccc(N(C)S(=O)(=O)c2cc(-c3cnc(C4CC4)o3)ccc2C)cc1 | -7.22 | -7.22* | -15.0%* | i | i | KCNQ2 patch conf=i
O=C(/C=C/c1ccccc1Br)c1ccc2c(c1)OCO2 | -6.85 | -6.85* | i | i | i
COc1ccc(Cl)cc1NC(=O)C(C)N(C)Cc1ccc(C(F)(F)F)cc1 (configuration not stated) | -6.81 | -6.81* | -45.0%* | -52.5%* | -39.0%* | KCNQ2 patch conf=i
SMILES | KCNQ2 pot | KCNQ2 inh | KCNQ2 block conf | KCNQ1 spec | CHO Tl ctr | others
O=C(NCC(=O)N1CCCC(C(F)(F)F)C1)c1ccc2ccccc2c1 (configuration not stated) | -6.87 | -6.87* | i | i | i
Cc1ccc(-c2cc(C(=O)N3CCCc4ccccc43)c3ccccc3n2)cc1 | -6.86 | -6.86* | i | i | i
CN(C)C(=N)c1n[nH]nc1SCc1ccccc1 | 0.6 | i | . | . | .
OCCOCCn1c(C2CCCN2c2nc(-c3ccc(F)cc3)cs2)nc2cc(Cl)c(Cl)cc21 (configuration not stated) | . | i | . | . | .
COCCCn1c2nc3ccccc3nc2c2c(=O)n(CC3CCCO3)cnc21 (configuration not stated) | 0.02 | i | . | . | .
COc1ccc(N2CCN(c3oc(Cc4ccccc4)nc3C#N)CC2)cc1 | . | i | . | . | .
O=C(COc1ccccc1F)N1CCCc2ccccc21 | 0.68 | i | . | . | .
c1ccc(N2CCCCC2)c(Nc2nc3ccccc3n3cnnc23)c1 | . | i | . | . | .
CCC(C)NC(=O)C(NS(=O)(=O)c1cccc2nsnc12)c1ccccc1 (configuration not stated) | . | i | . | . | .
CCOC(=O)c1sc2nc3c(cc2c1N)C(=O)CC(C)(C)C3 | . | i | . | . | .
CN(Cc1c(C(=O)N2CCc3ccccc3C2)nc2ccc(Cl)cn12)C(C1CC1)C1CC1 | -7.87 | -7.87* | -24.0%* | i | i | KCNQ2 patch conf=+
Cc1ccc(NS(=O)(=O)c2ccc(-c3cnc(C4CC4)o3)cc2)cc1 | . | i | . | . | .
CN(C)Cc1c(O)ccc2ccccc12 | . | i | . | . | .
Cc1ccccc1OCc1nnc(SCC(=O)Nc2ccc3nc(SCC(=O)NC(C)(C)C)sc3c2)n1C | . | i | . | . | .
O=C(CCN1CCOCC1)c1ccc(Br)cc1 | -7.4 | -7.4* | -47.0%* | -50.0%* | -36.5%* | KCNQ2 patch conf=i
COc1ccccc1/C=C/c1onc(C)c1S(=O)(=O)N1CCC(C(=O)NC(C)C)CC1 | 0.31 | i | . | . | .
O=c1c2cc(Cl)ccc2nc(-c2ccccc2Cl)n1O | 2.45 | i | . | . | .
CCOC(=O)C1=C(C)NC(SCC(=O)OC)=C(C#N)C1c1ccc(C(=O)OC)cc1 (configuration not stated) | . | i | . | . | .
Clc1ccc(CSc2cc3c(nn2)-c2ccccc2CC3)cc1Cl | -8.33 | -8.33* | -27.0%* | i | i | KCNQ2 patch conf=i
COc1cccc(/C=C(/C(=O)OCC(=O)NCC2CCCO2)c2ccccc2)c1 (configuration not stated) | . | i | . | . | .
Cc1ccc(Sc2c(C#N)c(-c3ccccc3)nn2C)cc1 | -8.49 | -8.49* | i | i | i
CN1CCN(CC(=O)N2CCn3c4c(c5cc(C6CCCCC6)ccc53)CCCC42)CC1 (configuration not stated) | -12.6 | -12.6* | -30.5%* | i | i | KCNQ2 patch conf=i
CCc1ccccc1Nc1nc(N)nc(COC(=O)c2cccn2C)n1 | 0.01 | i | . | . | .
O=C(NC(=S)N1CCN(c2ccc(C(F)(F)F)cc2[N+](=O)[O-])CC1)c1cccs1 | 2.7 | i | . | . | .
Clc1ccccc1CSc1cc2c(nn1)-c1ccccc1CC2 | -8.09 | -8.09* | -19.0%* | i | i | KCNQ2 patch conf=i
SMILES | KCNQ2 pot | KCNQ2 inh | KCNQ2 block conf | KCNQ1 spec | CHO Tl ctr | others
Cc1ccccc1OCCC(=O)OCC(=O)Nc1cc(S(=O)(=O)N2CCOCC2)ccc1Cl | . | i | . | . | .
COc1cc(Br)cc(CN2CCN(C/C=C/c3ccccc3)CC2)c1O | . | i | . | . | .
Cc1cc(N2CCCCC2)n2ncc(-c3ccccc3)c2n1 | . | i | . | . | .
CCC(C)(C)n1nnnc1C(c1cc2cc(OC)ccc2[nH]c1=O)N1CCc2ccccc21 (configuration not stated) | 3.03 | i | . | . | .
CSC(SC)=C(C#N)C(=O)c1ccccc1 | -7.92 | -7.92* | i | i | i
Cc1ccc(CNC(=O)C(=O)NCC2OCCCN2S(=O)(=O)c2cccs2)cc1 (configuration not stated) | . | i | . | . | .
O=C(CO/N=C/c1ccccc1OC(F)F)N1CCc2ccccc21 | . | i | . | . | .
CCn1c(=O)c(C(=O)NCc2ccc(F)cc2)c(O)c2ccccc21 | -6.72 | -6.72* | i | i | i
Cc1ccc(S(=O)(=O)/N=C/c2cc(Br)ccc2O)cc1 | 4.31 | i | . | . | .

Compound activity as filed in PubChem.
